Compound activity from PubChem BioAssay.
12-LOX inh – blocks human arachidonate 12S-lipoxygenase; Potency, µM (highest dose often 108 µM), most hits filed as inhibitors; P18054; purified 12hLO, xylenol orange hydroperoxide absorbance; AID 1671190; 580,000 compounds, 1.1% hits
Target sequence (P18054 whole entry, looked up): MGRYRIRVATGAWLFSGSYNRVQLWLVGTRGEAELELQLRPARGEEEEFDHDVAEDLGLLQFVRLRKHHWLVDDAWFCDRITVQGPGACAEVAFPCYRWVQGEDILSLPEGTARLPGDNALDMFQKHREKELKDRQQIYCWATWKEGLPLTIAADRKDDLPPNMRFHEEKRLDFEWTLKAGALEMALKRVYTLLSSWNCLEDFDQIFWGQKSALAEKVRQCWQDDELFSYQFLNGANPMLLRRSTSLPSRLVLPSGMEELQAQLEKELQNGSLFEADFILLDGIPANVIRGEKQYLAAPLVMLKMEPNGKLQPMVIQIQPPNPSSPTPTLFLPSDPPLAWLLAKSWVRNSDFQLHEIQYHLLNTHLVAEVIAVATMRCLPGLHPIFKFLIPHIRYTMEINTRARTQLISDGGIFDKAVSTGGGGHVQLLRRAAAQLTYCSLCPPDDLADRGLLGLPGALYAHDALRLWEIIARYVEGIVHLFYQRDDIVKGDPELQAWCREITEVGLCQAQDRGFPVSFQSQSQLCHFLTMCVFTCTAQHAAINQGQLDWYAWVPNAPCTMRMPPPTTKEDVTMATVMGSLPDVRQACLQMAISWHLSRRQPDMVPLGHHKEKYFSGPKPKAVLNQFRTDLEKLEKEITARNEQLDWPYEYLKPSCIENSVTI
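Purified human 12hLO at 150 nM in 25 mM Hepes, 0.01% Triton X-100, pH 7.0, preincubated 15 min at room temperature with compound. Reaction started with 40 uM arachidonic acid, 30 min at room temperature. Hydroperoxide measured by Fe-xylenol orange, 573/405 nm absorbance ratio.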
Anesthetic bind – candidate novel general anesthetic via apoferritin binding; AID 485281; Potency, µM (highest dose often 77.5 µM), hits mostly inhibitors; P02791; 350,000 compounds, 0.074% hits; apoferritin/1-aminoanthracene competitive binding, fluorescence; note: nearly all actives have a fitted effect of over 20% in size
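Read-out: endpoint 1-AMA fluorescence, excitation 380 nm and emission 535 nm, after compounds sit 10 min at room temperature with 10 uM horse-spleen apoferritin in 50% saturated 1-AMA/PBS. Values come from four-parameter Hill fits.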
Chronic BCR inh – inhibitors of chronic active B-cell receptor signaling. Potency, µM (highest dose often 46.1 µM), actives largely listed as inhibitors. ABC-DLBCL IkBa-CBG/CBR reporter, luminescence ratio, 4 h. 340,000 compounds, 0.05% hits; active = well fitted inhibition curve with a large enough effect in the signal ratio, with a control signal flat, not every such curve was filed as active; inconclusive = small, poorly fitted or top-dose-only effect, or effect the other way, or a change in a side signal; the % refers to the signal ratio
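Doxycycline induced both beetle luciferases in TMD8 lymphoma cells; IKK-driven degradation limits the IkappaBalpha-fused green signal, while red luminescence normalises for cell number and nonspecific effects. Compounds tested up to 46 uM, 4 hrs.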
Glioma ERSR ind – ER stress response induction in glioma; U87-MG GRP78 promoter luciferase reporter, 16 h; Potency, µM, most hits filed as activators; 420,000 compounds, 0.02% hits; AID 602332; note: series mostly up to about 76 µM; nearly all actives have a fitted effect of over 35% in size
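Stably transfected U87-MG human glioma cells carrying a GRP78-based luminescent sensor were seeded at 1000 cells/well, pin-dosed with compounds and incubated 16 h. Luciferase reagent was then added, and end-point luminescence was read after 10 min at room temperature.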
Of the large screens only hits and unclear results are named; the others gave an inactive call. The list is not random: actives were taken first. Their share in the collection is about 1.1%. Unless noted, calls come from the whole dose curve; as a rule, active = well fitted curve in the direction sought with a large enough effect; inconclusive = small, poorly fitted or top-dose-only effect, or another doubt; inactive = no such curve, though single readings can be large; an effect the other way counts as inactive or inconclusive.

CCN(CC)S(=O)(=O)c1cccc(-c2n[nH]c(=S)n2Cc2ccccc2)c1	12-LOX inh inconclusive
O=C(N(Cc1cccc2[nH]ccc12)C1CC1)C12CC3CC(CC(C3)C1)C2	none (no result: Anesthetic bind, Chronic BCR inh, Glioma ERSR ind)
CCN(CC(=O)N1c2ccccc2OCC1c1ccccc1)Cc1nc2cc(Cl)ccc2c(=O)[nH]1 (configuration not stated)	none (no result: Anesthetic bind, Chronic BCR inh, Glioma ERSR ind)
CCn1c(-c2ccc3[nH]c(C)c(C)c3c2)n[nH]c1=S	12-LOX inh 10µM, Anesthetic bind inconclusive
Cn1cccc1/C=N/n1c(-c2ccc(C(C)(C)C)cc2)n[nH]c1=S	12-LOX inh 25.1µM, Chronic BCR inh inconclusive
COc1cc(NC(=S)Nc2cccnc2)cc(OC)c1OC	12-LOX inh 44.7µM
Cc1ccc(NC(=O)CSc2nnc3n(CC(C)C)c(=O)c4ccccc4n23)c(C)c1	none (no result: Anesthetic bind, Chronic BCR inh, Glioma ERSR ind)
Cc1cccnc1NC(=S)Nc1ccc(Cl)c(Cl)c1	12-LOX inh 8.91µM, Anesthetic bind inconclusive, Chronic BCR inh inconclusive
CCCCCCn1c(=O)n2n(c1=O)C[C@]1(OC(=O)Nc3cccs3)CN(S(=O)(=O)c3ccc(C)cc3)C[C@]1(O)C2	12-LOX inh 35.5µM (no result: Anesthetic bind, Chronic BCR inh)
C#CCOCCOCCOCCNc1nc(N2CCN(C(=O)[C@H](CCCCN)n3cc(CCCC)nn3)CC2)nc(N2CCN(C(=O)[C@H](CCCCN)n3cc(CCCC)nn3)CC2)n1	12-LOX inh inconclusive
COc1ccc(N2C(S)=C(C#N)C(=O)NC2c2ccco2)cc1 (configuration not stated)	12-LOX inh 45µM, Chronic BCR inh inconclusive
CC(C)Cn1c(-c2ccco2)n[nH]c1=S	12-LOX inh 10µM, Chronic BCR inh inconclusive
CC[C@@]1(C(=O)OC)N[C@H](CN(C)C(=O)c2ccc(F)cc2)[C@@H]2C(=O)N(C)C(=O)[C@@H]21	12-LOX inh 8.9µM (no result: Anesthetic bind)
C#CCOCCOCCOCCNc1nc(N2CCOCC2)nc(N2CCN(C(=O)[C@H](CCCCN)n3cc(CCCC)nn3)CC2)n1	12-LOX inh 35µM (no result: Anesthetic bind, Chronic BCR inh)
CCn1c(-c2ccc(F)cc2)n[nH]c1=S	12-LOX inh inconclusive
CC(=O)c1cccc(NC(=O)C(Nc2ccc3oc(C)nc3c2)c2ccccc2)c1 (configuration not stated)	none (no result: Anesthetic bind, Chronic BCR inh, Glioma ERSR ind)
COc1ccccc1NCC(=O)NNC(=O)COc1ccc2ccccc2c1	none (no result: Anesthetic bind, Chronic BCR inh, Glioma ERSR ind)
CCSC1=NSC2=NC(=O)/C(=C\c3coc4ccccc4c3=O)C(=N)N12	12-LOX inh 44.7µM, Chronic BCR inh inconclusive
Cc1cccc(N2NC3(CCCC(C)C3)NC2=S)c1C (configuration not stated)	12-LOX inh 8.9µM (no result: Anesthetic bind, Chronic BCR inh, Glioma ERSR ind)
CCC(C)n1c(SCC(=O)N2CCOCC2)nc2c1c(=O)n(C)c(=O)n2C (configuration not stated)	none (no result: Anesthetic bind, Chronic BCR inh, Glioma ERSR ind)
O=C(CSc1ccc(Cl)cc1)c1cc2ccccc2oc1=O	12-LOX inh 7.1µM (no result: Anesthetic bind, Chronic BCR inh, Glioma ERSR ind)
CCOC(=O)C1=C(CN2CCCCC2)NC(=O)NC1c1ccc(OC)cc1 (configuration not stated)	12-LOX inh 45µM (no result: Chronic BCR inh)
CCn1c(-c2cc(Cl)ccc2OC)n[nH]c1=S	12-LOX inh inconclusive
Cn1cnnc1SCC(=O)c1cc2ccccc2oc1=O	12-LOX inh 6.3µM, Chronic BCR inh inconclusive
CCCCC1=CC2=CC(=O)C(C)(OC(=O)c3cnc4ccccc4n3)C(=O)C2=CO1 (configuration not stated)	none (no result: 12-LOX inh, Glioma ERSR ind)
COc1ccccc1N1CC(C)(C)C(=O)N(C(=O)c2ccc(Cl)cc2)C1=S	none
CCn1c(-c2cc3ccccc3cc2O)n[nH]c1=S	12-LOX inh inconclusive
CC(=O)c1sc(NC(C)C)c(C#N)c1N	12-LOX inh 18µM (no result: Anesthetic bind, Chronic BCR inh, Glioma ERSR ind)
O=C(/C=C/C=C/c1ccco1)c1ccc(N2CCOCC2)cc1	12-LOX inh 5µM (no result: Anesthetic bind, Chronic BCR inh, Glioma ERSR ind)
COc1cc(NC(=S)NC(=O)c2cc(C)cc(C)c2)ccc1NC(=O)c1cccs1	12-LOX inh inconclusive, Chronic BCR inh inconclusive
CCOc1cc(OCC)c(/C=C2\NC(=O)NC2=O)cc1Br	none (no result: Anesthetic bind, Chronic BCR inh, Glioma ERSR ind)
COc1ccc(NC(=S)Nc2ncccc2C)cc1OC	12-LOX inh 5.01µM, Chronic BCR inh inconclusive
COc1cc2c(cc1OC)C(C1C(=O)CC(C)(C)CC1=O)N(C(=O)CCl)CC2 (configuration not stated)	12-LOX inh inconclusive
COc1ccc(OC)c(NC(=O)Cn2ccc3c(Cl)cccc32)c1	none (no result: Anesthetic bind, Chronic BCR inh, Glioma ERSR ind)
CCCCC1=CC2=CC(=O)C(C)(OC(=O)CCc3ccccc3)C(=O)C2=CO1 (configuration not stated)	12-LOX inh 13µM, Anesthetic bind inconclusive
Cn1nc(C(=O)Nc2ccc(Oc3ccccc3)cc2)c2ccccc2c1=O	none (no result: Anesthetic bind, Chronic BCR inh, Glioma ERSR ind)
O=C(NC(=S)NCCC1=CCCCC1)c1cccs1	12-LOX inh 11µM (no result: Anesthetic bind, Chronic BCR inh, Glioma ERSR ind)
